Here are results for 18 compounds from PubChem BioAssay (NCI).

What all share (test): NCI-60 one-dose screen, 48 h (100 = growth as untreated, 0 = no growth, -100 = all killed)
The subject of one assay is T-47D breast. The note with it: 10 µM.
A further assay concerns BT-549 breast. Conditions: 10 µM.
The test system of another assay is MDA-MB-435 melanoma. Conditions: 10 µM.
The subject of another assay is SW-620 colon. The note with it: 10 µM.
In the next assay the test system is MCF7 breast. Conditions: 10 µM unless noted.
The test system of a further assay is HCT-116 colon. Conditions: 10 µM.
The next assay deals with HCC-2998 colon. The note with it: 10 µM.
A further assay deals with KM12 colon. The note with it: 10 µM.

Each structure is given as a SMILES string. Compounds without any hit were thinned out: in the full panel of roughly 83,000, 20% have a hit.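 Interpretation: 100, growth as untreated; towards 0, rising growth inhibition; 0, no net growth; 0 to -100, cell death. Compounds scoring below 10 were considered active.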 A number with no mark means an inactive call. The source made the active and inactive calls.

For the compound `CCCCCCCCCCC(C)Br` (centres undefined), the growth is 99.2% in the assay on T-47D breast; 105% with BT-549 breast; 99.6% in the assay with MDA-MB-435 melanoma; 106% in the assay with SW-620 colon; 98.4% in the assay with MCF7 breast; 100% in the assay with HCT-116 colon. The figures for the growth with HCC-2998 colon and in the assay on KM12 colon were 91% and 107%, respectively.
Regarding `CC1CCCC(CC(N)=O)CC1` (centres undefined), the growth was 101% in the assay with T-47D breast; 116% in the assay on BT-549 breast; 104% in the assay with MDA-MB-435 melanoma; 105% in the assay on SW-620 colon; 103% in the assay with MCF7 breast; 98.4% in the assay with HCT-116 colon. In addition, the growth with HCC-2998 colon is 102%; with KM12 colon it was 107%.
With `COc1cccc(O)c1O`, the growth is 84.1% in the assay with T-47D breast; 82.3% with BT-549 breast; 6.89% (active) in the assay with MDA-MB-435 melanoma; 42.6% with SW-620 colon; 20.2% with MCF7 breast; 98.6% in the assay with HCT-116 colon. Moreover, the growth with HCC-2998 colon was 99.8%; in the assay on KM12 colon, 52.6%.
Regarding `CO[C@H]1C[C@@H]2CC[C@@H](C)[C@@](O)(O2)C(=O)C(=O)N2CCCC[C@H]2C(=O)O[C@H]([C@H](C)C[C@@H]2CC[C@@H](O)[C@H](OC)C2)CC(=O)[C@H](C)C=C(C)[C@@H](O)[C@@H](OC)C(=O)[C@H](C)C[C@H](C)/C=C/C=C/C=C1C`, the growth with T-47D breast was 19.4%; with BT-549 breast it was 15.6%; with MDA-MB-435 melanoma, 49%; in the assay with SW-620 colon, 58%; in the assay with MCF7 breast, 23.8%; in the assay with HCT-116 colon, 31.1%. Further, the growth in the assay on HCC-2998 colon was 146%; in the assay with KM12 colon it was 60.9%.
As to `O=C(O)CCC(=O)OC(C1CO1)C(OC(=O)CCC(=O)O)C1CO1` (centres undefined), the growth with T-47D breast is 94%; in the assay on BT-549 breast it was 108%; in the assay on MDA-MB-435 melanoma, 103%; in the assay on SW-620 colon, 106%; in the assay with MCF7 breast, 90.6%; with HCT-116 colon, 99.2%. The growth in the assay on HCC-2998 colon was 108%; in the assay with KM12 colon it was 101%.
Take `CN1C(=O)CN2CCc3ccccc3C2c2cc(Cl)ccc21` (centres undefined): the growth in the assay with T-47D breast was 104%; in the assay with BT-549 breast it was 99.7%; with MDA-MB-435 melanoma it was 105%; with SW-620 colon it was -33.6% (active); in the assay on MCF7 breast, 84.5%; in the assay on HCT-116 colon it was 82.5%. Also, the growth in the assay on HCC-2998 colon was 98.1%; in the assay on KM12 colon it was 106%.
Take `CCCCC(=O)c1ccc(OC)cc1`: the growth in the assay on T-47D breast is 110%; in the assay with BT-549 breast it was 102%; with MDA-MB-435 melanoma it was 98.7%; with SW-620 colon, 101%; with MCF7 breast, 97.6%; in the assay with HCT-116 colon, 101%. In addition, the growth with HCC-2998 colon was 116%; in the assay with KM12 colon, 104%.
As for `c1ccc(/C(=N\N=C(/c2ccccc2)c2cccs2)c2cccs2)cc1`, the growth in the assay with T-47D breast is 86.7%; with BT-549 breast, 102%; in the assay with MDA-MB-435 melanoma, 103%; with SW-620 colon, 98%; in the assay with MCF7 breast, 96%; with HCT-116 colon, 91.9%. Also, the results for the growth in the assay on HCC-2998 colon and with KM12 colon were 101% and 97.1%, respectively.
As for `COc1ccccc1N=Nc1c(O)ccc2cc(S(=O)(=O)O)ccc12`, the growth with T-47D breast is 91.4%; in the assay with BT-549 breast, 99.4%; in the assay on MDA-MB-435 melanoma it was 108%; in the assay on SW-620 colon it was 103%; in the assay with MCF7 breast, 93.2%; in the assay with HCT-116 colon it was 103%. Also, the growth in the assay on HCC-2998 colon was 96.3%; in the assay with KM12 colon, 104%.
With `COc1cc([C@@H]2c3cc4c(cc3[C@H](O)[C@H]3COC(=O)[C@H]23)OCO4)cc(OC)c1OC`, the growth with T-47D breast is 65.5%; in the assay with BT-549 breast, 7.33% (active); in the assay on MDA-MB-435 melanoma, -30.3% (active); in the assay on SW-620 colon it was 24.5%; in the assay with MCF7 breast, 5.76% (active); in the assay with HCT-116 colon, 2.8% (active). Moreover, the values for the growth with HCC-2998 colon and with KM12 colon were -4.87% (active) and -4.78% (active), respectively.
As to `CCOC(=O)c1cc2cccc(OC)c2oc1=O`, the growth is 106% in the assay on T-47D breast; 88.6% in the assay with BT-549 breast; 110% in the assay on MDA-MB-435 melanoma; 111% in the assay with SW-620 colon; 105% with MCF7 breast; 101% with HCT-116 colon. Further, the results for the growth with HCC-2998 colon and in the assay on KM12 colon were 108% and 113%, respectively.
With `O=c1cc2oc3cc(O)c(O)cc3c(-c3ccccc3O)c-2cc1O`, the growth in the assay with T-47D breast was 70.8%; in the assay on BT-549 breast, 77.7%; in the assay on MDA-MB-435 melanoma, 68.9%; in the assay on SW-620 colon, 89.3%; in the assay with MCF7 breast it was 75.8%; in the assay with HCT-116 colon, 59.2%. The growth in the assay with HCC-2998 colon was 94.7%; in the assay with KM12 colon, 92.7%.
As for `Nc1ccc(N=Nc2ccc(O)cc2)c(N)n1`, the growth with T-47D breast was 82.8%; in the assay on BT-549 breast, 57.2%; in the assay on MDA-MB-435 melanoma it was 69.3%; in the assay on SW-620 colon, 104%; in the assay on MCF7 breast, 93.4%; in the assay on HCT-116 colon, 86.3%. The growth in the assay on HCC-2998 colon was 81.5%; in the assay on KM12 colon, 43.2%.
For the compound `NC(C(=O)O)C(O)c1ccco1` (centres undefined), the growth in the assay with T-47D breast was 98%; in the assay with BT-549 breast, 109%; with MDA-MB-435 melanoma, 107%; in the assay with SW-620 colon, 102%; in the assay on MCF7 breast, 95.2%; in the assay with HCT-116 colon it was 111%. Besides, the growth with HCC-2998 colon and in the assay on KM12 colon was 107% in each case.
With `N#CCCN(CCCN1CCOCC1)CN1C(=O)c2ccccc2C1=O`, the growth in the assay with T-47D breast was 96%; in the assay on BT-549 breast, 128%; with MDA-MB-435 melanoma, 108%; in the assay on SW-620 colon, 114%; in the assay on MCF7 breast it was 95.8%; in the assay with HCT-116 colon, 109%. The growth is 101% in the assay with HCC-2998 colon and 112% in the assay on KM12 colon.
Turning to `CC1(O)CCCCC1O` (centres undefined), the growth in the assay on T-47D breast was 98.4%; with BT-549 breast, 94%; in the assay with MDA-MB-435 melanoma it was 117%; in the assay with SW-620 colon it was 104%; with MCF7 breast, 106%; in the assay on HCT-116 colon, 101%. For the same compound, the growth with HCC-2998 colon is 104%; with KM12 colon, 115%.
For the compound `CCC/C=C(\C)C(C)(C#N)C(=O)OCC` (centres undefined), the growth is 112% with T-47D breast; 116% in the assay on BT-549 breast; 96.3% in the assay on MDA-MB-435 melanoma; 109% with SW-620 colon; 97.1% in the assay on MCF7 breast; 120% in the assay on HCT-116 colon. Besides, the growth in the assay on HCC-2998 colon is 118%; in the assay on KM12 colon, 110%.
`C=CCNC(=O)c1ccc(OC)cc1`: the growth was 103% in the assay with T-47D breast; 106% with BT-549 breast; 109% with MDA-MB-435 melanoma; 126% in the assay with SW-620 colon; 95.2% in the assay with MCF7 breast; 105% with HCT-116 colon. Besides, the growth was 93.3% in the assay on HCC-2998 colon and 122% in the assay on KM12 colon.
